From PubChem
A selection: hits, their analogues and other compounds. The true share with any hit is near 2.1%.
aSyn rescue: inhibitors of alpha-synuclein toxicity in yeast; Yeast expressing alpha-synuclein, growth rescue, BacTiter-Glo, 24 h; Potency, µM (top dose mostly 46.1 µM), actives largely listed as activators; actives 0.14% (n = 370,000); note: nearly all actives have a fitted effect of over 65% in size
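Screening used galactose-induced yeast with toxic alpha-synuclein levels, exposed to compound for 24 hr at 30 deg C. Cell growth, read with BacTiter-Glo luminescence, gave the measured signal.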
Abeta yeast res: restores growth of yeast expressing A-beta42 peptide | yeast expressing A-beta42, growth rescue, OD600, 48 h; response scale: 0% DMSO, 100% iron-clioquinol control | Potency, µM (series often up to 46.1 µM), usual class: activators | actives 0.063% (n = 410,000) | AID 1347071; note: nearly all actives have a fitted effect of over 55% in size
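Growth rescue measured by 600 nm absorbance after 48 h yeast culture at 30 C with compound. Values normalized between DMSO and an equimolar ferric chloride plus clioquinol control.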
FUS suppressor: suppressors of FUS proteinopathy in yeast; Potency, µM (top dose mostly 76.6 µM), hits mostly activators; actives 0.24% (n = 390,000); S. cerevisiae FUS-expressing, growth rescue, OD600, 24 h; note: nearly all actives have a fitted effect of over 55% in size
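Yeast expressing FUS under galactose induction, OD 0.005 in 2% galactose medium; compounds in a dilution series, 24 h at 30C. Growth rescue by absorbance at 600 nm; CP55940 positive control, DMSO negative.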
TDP43 rescue: rescues yeast growth from TDP-43 toxicity | actives 1.8% (n = 410,000) | Potency, µM (top dose mostly 46.1 µM), hits mostly activators | TDP-43 expressing yeast growth rescue, BacTiter-Glo, 24 h; note: nearly all actives have a fitted effect of over 50% in size
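Yeast expressing TDP-43 (pregrown in raffinose, seeded at OD600=0.02 in galactose medium) exposed to compounds 24 hr at 30 deg C. Growth read by BacTiter-Glo luminescence; rescue of toxicity appears as increased signal.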
Of the large screens only hits and unclear results are named; the others gave an inactive call. Calls come from the whole dose curve; as a rule, active = well fitted curve in the direction sought with a large enough effect; inconclusive = small, poorly fitted or top-dose-only effect, or another doubt; inactive = no such curve, though single readings can be large; an effect the other way counts as inactive or inconclusive.

COCc1cc(=O)[nH]c(SCCS(=O)(=O)c2ccc(Cl)cc2Cl)n1	TDP43 rescue 6.31µM
CC1(Cc2ccc3c(c2)OCO3)C(=O)Nc2ccc(-c3cccc(C(F)(F)F)c3)cc21 (stereo not drawn)	none
CCOc1ccc(/C=C2\SC(=S)N(CCC(=O)N(CCO)c3ccccc3)C2=O)cc1	none
Cc1ccc(C)c(NC(=O)Cn2c(=O)n(CC(=O)NCCc3ccccc3)c(=O)c3ccccc32)c1	none (no result: aSyn rescue)
COc1ccccc1NC(=O)c1ccc(-c2ccc(Br)cc2)o1	none
Cn1ncc2c(Nc3ccc(Cl)c(Cl)c3)ncnc21	TDP43 rescue 7.1µM
CCN1CCc2c(sc(NC(=O)c3ccc(S(=O)(=O)N4CCCC(C)C4)cc3)c2C(=O)OC)C1 (stereo not drawn)	none
CCc1cccc(C)c1NC(=O)CCCSc1nc2ccccc2s1	none
Oc1ccc2[nH]cc(-c3cccs3)c2c1-c1ccccc1	none (no result: aSyn rescue, Abeta yeast res, TDP43 rescue)
CCC(C)NC(=O)c1ccc(COc2ccccc2Cl)cc1 (stereo not drawn)	TDP43 rescue inconclusive
Cc1onc(-c2ccccc2)c1C(=O)OCC(=O)c1ccccc1	none
COc1cc2nc(NC3CCN(Cc4ccccc4)CC3)nc(N3CCCN(C)CC3)c2cc1OC	none (no result: Abeta yeast res, FUS suppressor, TDP43 rescue)
CCC[N+](C)(C)c1ccc(/C=C/c2ccnc3ccccc23)cc1	none (no result: Abeta yeast res, FUS suppressor, TDP43 rescue)
CN1CCN(c2nc3c(=O)[nH]c(N)nc3n2C2OC(CO)C(O)C2O)CC1 (stereo not drawn)	none (no result: Abeta yeast res, FUS suppressor, TDP43 rescue)
COCCNc1nc(Oc2cccc3ccccc23)c2sccc2n1	TDP43 rescue 16µM
Cc1ccc(-c2onc(C)c2C)cc1S(=O)(=O)N1CCC(C)CC1	FUS suppressor inconclusive (no result: aSyn rescue)
Cc1ccc(C)c(NC(=O)c2nc(-c3ccccc3)n(-c3ccccc3)n2)c1	FUS suppressor inconclusive, TDP43 rescue 18µM
CN(C)S(=O)(=O)Oc1ccsc1C(=O)Nc1ccc(C(F)(F)F)cc1	Abeta yeast res inconclusive
COc1ccc(C(=O)/C=C2/C(=O)Nc3ccccc32)c(OC)c1	TDP43 rescue 11.2µM
O=C1NC(c2ccc(Br)cc2)Nc2ccccc21 (stereo not drawn)	none
COC(=O)c1cc(-c2cccc(C(C)C)c2)c(=O)n2c1CCC2	none (no result: aSyn rescue, Abeta yeast res, TDP43 rescue)
CCOC(=O)[C@]12CCCC=C1N(CCCOC)C(=O)[C@@H]2CC(=O)NCCc1ccccc1OC	none (no result: aSyn rescue, Abeta yeast res, TDP43 rescue)
O=C(c1ccco1)N1CC2(CC(c3ccc(Cl)cc3)=NO2)CN1Cc1ccc(Br)cc1 (stereo not drawn)	TDP43 rescue 31.6µM
Cc1ccc(C)n1-c1nnc(N2CCCC(C(=O)Nc3ccc(C(C)C)cc3)C2)s1 (stereo not drawn)	none (no result: aSyn rescue)
Cc1ccc(Cn2c(CNC(=O)c3ccccc3Br)nc3cccnc32)cc1	TDP43 rescue 11µM (no result: aSyn rescue)
COc1ccccc1C(=O)NCCc1csc(-c2ccc(C(F)(F)F)cc2)n1	FUS suppressor inconclusive, TDP43 rescue 25µM (no result: aSyn rescue)
COc1ccc([C@H]2CC(=O)C=C(c3ccc4cc[nH]c4c3)C2)cc1	TDP43 rescue 25.1µM
Cc1cccc(N2CCN(C3=NC(=O)C(=C4CCCCC4)S3)CC2)c1	TDP43 rescue 7.08µM (no result: aSyn rescue)
CCOC(=O)C1CCN(S(=O)(=O)c2cc(-c3onc(C)c3C)ccc2OC)CC1	FUS suppressor inconclusive, TDP43 rescue 25.1µM (no result: aSyn rescue)
Cc1ccc(C(=O)Nc2ccc3ncccc3c2)cc1	none
C=CCN(CC=C)C(=S)NC(=O)c1ccc(C)c(Br)c1	aSyn rescue 14µM, TDP43 rescue inconclusive (no result: FUS suppressor)
COc1cc2c(NC3CCN(C(C)C)CC3)nc(N3CCCN(C)CC3)nc2cc1OCCOCCN(C)C	none (no result: Abeta yeast res, FUS suppressor, TDP43 rescue)
COc1ccc(CCNC(=O)CN2C(=O)COc3ccc(C)cc32)cc1OC	none (no result: aSyn rescue)
Cc1oc2c(c1C(=O)Nc1ccc(C(=O)O)cc1)CCCC2	TDP43 rescue 13µM
COC(=O)C1=C(C(=O)OC)C(c2cc(Cl)ccc2O)c2sc(=O)[nH]c2S1 (stereo not drawn)	aSyn rescue 14µM
Nc1ccc(N2CCN(c3ncc(C(F)(F)F)cc3Cl)CC2)c(C(F)(F)F)c1	TDP43 rescue 20µM
Cc1ccc(CNC(=O)c2ccc3c(c2)nc(C)n3-c2cccc(F)c2)cc1	none (no result: aSyn rescue, TDP43 rescue)
CCOC(=O)C1CCN(S(=O)(=O)c2cc(-c3cc(C)no3)ccc2C)CC1	none (no result: aSyn rescue)
COc1ccc(-c2cc(C(F)(F)F)nc(SCC(=O)N(C)Cc3ccccc3)n2)cc1	TDP43 rescue inconclusive (no result: aSyn rescue)
COc1ccc(CNC(=O)Cc2c(C)c3c(cc(C)c4c(C)coc43)oc2=O)cc1OC	none (no result: aSyn rescue)
O=C(Nc1ccccc1)N1CCN(c2ccccc2)CC1	TDP43 rescue 8.9µM
CCOC(=O)CN1C(=O)S/C(=C/c2ccc(C)o2)C1=O	TDP43 rescue 13µM
Cc1ccnc(NC(=O)c2cc([N+](=O)[O-])cc([N+](=O)[O-])c2)c1	none
CCOC(=O)CC[C@@H]1CC[C@]2(CCCN(S(=O)(=O)C3CCCCC3)C2)O1	none (no result: aSyn rescue, Abeta yeast res, TDP43 rescue)
CCCCSCCCNC(=O)CN1C(=O)COc2ccc(S(=O)(=O)N3CCC(C)CC3)cc21	none
CCOC(=O)CSc1c(-c2ccc(Cl)cc2)[nH]c2ccccc12	none
CCc1ccc(C=NN2CCN(Cc3ccc(C)cc3C)CC2)cc1	none (no result: aSyn rescue, Abeta yeast res, TDP43 rescue)
CCSc1ccccc1C(=O)n1nnc2ccccc21	none
CCOc1cc(/C=C/c2ccc3cccc([N+](=O)[O-])c3n2)ccc1OCC(=O)N(C)C	none
COc1ccc(C(=O)NCCc2csc(-c3ccc(Cl)cc3)n2)c(OC)c1	FUS suppressor inconclusive, TDP43 rescue 20µM (no result: aSyn rescue)
Cc1ccc(OCC(=O)Nc2cc(-c3cccc(C)c3)nn2-c2ccccc2)cc1	none (no result: aSyn rescue)
CCOc1ccc(OCC)c(NS(=O)(=O)c2cc(-c3onc(C)c3C)ccc2OC)c1	none (no result: aSyn rescue)
CCc1ccccc1NC(=O)c1sc2nc(C)cc(C)c2c1N	TDP43 rescue 17.8µM
CNc1ccc(-c2nc(-c3ccncc3)no2)cc1[N+](=O)[O-]	none (no result: aSyn rescue)
Cc1ccc(C)c(C(=O)CSc2nnnn2-c2cccnc2)c1	TDP43 rescue 11µM
N#CC1=C(N)N(c2cccc(Cl)c2)C2=C(C(=O)CCC2)C1c1cc(CN2CCOCC2)cs1 (stereo not drawn)	none (no result: aSyn rescue)
CSc1nc(N2CCOCC2)c2c3c(sc2n1)CCCC3	FUS suppressor inconclusive, TDP43 rescue 16µM
CC(=O)c1cccc(-c2ccnc3c2CC(C(=O)Nc2cccc(OC(F)(F)F)c2)O3)c1 (stereo not drawn)	Abeta yeast res inconclusive, TDP43 rescue 35µM
COc1cccc(OC)c1-c1cc(CCCc2cc(-c3c(OC)cccc3OC)nc3ccccc23)c2ccccc2n1	none (no result: Abeta yeast res, FUS suppressor, TDP43 rescue)
CC1CCCN(C(=O)CSc2c3c(nc4cc(Cl)ccc24)CCCC3)C1 (stereo not drawn)	TDP43 rescue 17.8µM (no result: aSyn rescue)
O=C(CSCc1ccccc1Br)N/N=C/c1ccc2c(c1)OCO2	TDP43 rescue 17.8µM (no result: FUS suppressor)
CCNC(=S)Nc1ccc2c(c1)oc1ccccc12	Abeta yeast res 10µM, TDP43 rescue inconclusive
COC(=O)c1cccc(NC(=O)c2nsc3ccccc23)c1	none (no result: aSyn rescue)
O=C(CSC1=NCCS1)Nc1ccc(S(=O)(=O)NC2CCCCC2)cc1	FUS suppressor 39.8µM
Cc1ccnc(NC(=O)c2ccc([N+](=O)[O-])s2)c1	TDP43 rescue 8.91µM
CCOc1ccccc1NC(=O)C(=O)c1cc(C)n(-c2cccc(C)c2C)c1C	none (no result: aSyn rescue)
CCC(C)Nc1nc(-c2cccc(OC)c2O)nc2ccccc12 (stereo not drawn)	TDP43 rescue 11µM
COc1ccc(C2=CC(=O)C[C@H](c3ccc(Cl)cc3)C2)cn1	TDP43 rescue 17.8µM
Cc1nc2c(OCCOc3ccccc3)cccn2c1N(C)C(=O)CCC1CCCC1	TDP43 rescue inconclusive
